Results: PubChem BioAssay (EPA / NIEHS)
Activity calls are given as the source filed them. How the source made its calls: active means hit-call score of the fitted dose curve at least 0.9, where 1 is the maximum; inactive means score below 0.9.

Legend:
[1] = ATG_E_Box_CIS: Attagene CIS-FACTORIAL HepG2 Assay for human Enhancer Box (E-box) (AID 2282936); details: HepG2 E-box cis-reporter transcription, actives raise or lower the signal
In short: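 DMSO served as negative control and baseline for bidirectional fitting. Human hepatoma HepG2 cells, transiently transfected with cis-reporter constructs, were dosed 24 h; reporter mRNA read by RT-PCR and capillary electrophoresis.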

[2] = ATG_M_61_CIS: Attagene CIS-FACTORIAL HepG2 Assay for M61 Transcription Factor (Internal Marker) (AID 2282937); details: HepG2 Attagene CIS-FACTORIAL M61 internal marker reporter; actives raise or lower the signal
In short: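 This endpoint serves as an internal background control within a multiplexed HepG2 cis-reporter panel. Cells are exposed for 24 h; reporter mRNA is amplified, fluorescently labelled and sized by capillary electrophoresis, with DMSO as negative control.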

[3] = ATG_EGR_CIS: Attagene CIS-FACTORIAL HepG2 Assay for human Early Growth Response 1 (EGR1) (AID 2282938); details: HepG2 Attagene CIS-FACTORIAL EGR reporter mRNA; actives raise or lower the signal
In short: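 HepG2, transient MRTU transfection (cis promoters), 24 h compound. RNA → RT (oligo-dT) → PCR → 6-FAM labelling → HpaI cut → CE fluorescence. Bidirectional fit, DMSO baseline.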

[4] = ATG_M_19_CIS: Attagene CIS-FACTORIAL HepG2 Assay for M19 Transcription Factor (Internal Marker) (AID 2282939); details: HepG2 Attagene CIS-FACTORIAL M19 internal marker reporter; actives raise or lower the signal
In short: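 HepG2 cells transiently transfected with cis-regulated multiple reporter transcription units were dosed for 24 h; reporter mRNA was quantified by RT-PCR, 6-FAM primer-extension labelling, HpaI digestion and capillary electrophoresis, with bidirectional fitting against DMSO baseline.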

[5] = ATG_ERE_CIS: Attagene CIS-FACTORIAL HepG2 Assay for Estrogen Response Element (ERE) (AID 2282940); details: HepG2 ERE cis-reporter, Attagene RNA transcript; actives raise or lower the signal
In short: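 HepG2 cells transiently transfected with cis-promoter-driven multiplexed reporter transcription units report endogenous TF activity. After 24 h compound exposure, reporter mRNA is quantified by RT-PCR with capillary electrophoresis fluorescence; bidirectional fitting versus DMSO baseline.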

[6] = ATG_Ets_CIS: Attagene CIS-FACTORIAL HepG2 Assay for human Erythroblast Transformation Specific (ETS) (AID 2282941); details: HepG2 ETS cis-reporter transcription, actives raise or lower the signal
In short: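 After transient cis-reporter transfection, HepG2 cells receive test chemical for 24 h. Reporter mRNA levels, measured by RT-PCR and capillary electrophoresis fluorescence, are analysed bidirectionally relative to the DMSO baseline.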

[7] = ATG_FoxO_CIS: Attagene CIS-FACTORIAL HepG2 Assay for human Forkhead box O (FoxO) (AID 2282943); details: HepG2 Attagene cis-reporter, FoxO element, mRNA; actives raise or lower the signal
In short: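 HepG2, transient MRTU transfection (cis element, endogenous TFs). Dose 24 h. TriZol RNA → oligo(dT) RT → PCR → 6-FAM primer extension → HpaI cut → CE. Gain/loss vs DMSO.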

[8] = ATG_GATA_CIS: Attagene CIS-FACTORIAL HepG2 Assay for human GATA Binding Protein (AID 2282944); details: HepG2 GATA cis-element reporter, Attagene multiplex mRNA; actives raise or lower the signal
In short: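 HepG2 cells transiently transfected with multiplexed cis-element reporter units reflecting endogenous transcription factor activity; reporter mRNA measured after 24 h dosing by RT-PCR, 6-FAM labeling, HpaI digestion and capillary electrophoresis. Bidirectional fitting versus DMSO baseline.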

[9] = ATG_GLI_CIS: Attagene CIS-FACTORIAL HepG2 Assay for human Zinc Finger Protein GLI1 (AID 2282945); details: HepG2, Attagene cis-factorial reporter mRNA, GLI element; actives raise or lower the signal
In short: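 Bidirectional curve fits relative to DMSO, using reporter mRNA levels from RT-PCR plus capillary electrophoresis. Cells were HepG2 transiently carrying cis-regulated reporter constructs, harvested 24 h after dosing.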

[10] = molecular target: Bile acid receptor (Homo sapiens) (UniProt Q96RI1); test: ATG_IR1_CIS: Attagene CIS-FACTORIAL HepG2 Assay for human Nuclear Receptor Subfamily 1 Group H Member 4 (NR1H4), IR1 submotif (AID 2282946); details: IR1 reporter transcription, actives raise or lower the signal
In short: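 Cells (human HepG2) carry transiently transfected cis-promoter reporter transcription units. Compounds are incubated 24 h, total RNA is reverse-transcribed and amplified, and labelled fragments are resolved by capillary electrophoresis. Curves use DMSO as baseline.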

[11] = ATG_GRE_CIS: Attagene CIS-FACTORIAL HepG2 Assay for human Glucocorticoid Response Elements (GRE) (AID 2282947); details: HepG2 GRE cis-reporter, Attagene multiplex mRNA; actives raise or lower the signal
In short: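 Assay uses human hepatoma HepG2 cells transfected with cis-promoter reporter units, exposed 24 h. mRNA from reporters detected by RT-PCR plus capillary electrophoresis; DMSO serves as negative control and baseline.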

[12] = ATG_ISRE_CIS: Attagene CIS-FACTORIAL HepG2 Assay for human Interferon Regulatory Factor 1 (IRF1) binding to an Interferon-Stimulated Response Element (ISRE) (AID 2282948); details: HepG2 ISRE cis-reporter (Attagene), mRNA transcription readout; actives raise or lower the signal
In short: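 Quantitation relies on labelled RT-PCR fragments separated by capillary electrophoresis. Human HepG2 cells bearing cis-promoter reporter constructs were treated 24 h; DMSO served as baseline for bidirectional fitting.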

[13] = ATG_M_32_CIS: Attagene CIS-FACTORIAL HepG2 Assay for M32 Transcription Factor (Internal Marker) (AID 2282949); details: HepG2 Attagene cis-factorial M32 reporter, mRNA; actives raise or lower the signal;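 further: background control marker of the multiplexed CIS panel rather than a real target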
In short: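 Following 24 h chemical exposure of HepG2 cells transiently expressing cis-promoter reporter constructs, reporter transcript levels were determined by RT-PCR with fluorescent labelling and capillary electrophoresis, then fitted bidirectionally against DMSO.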

[14] = ATG_M_06_CIS: Attagene CIS-FACTORIAL HepG2 Assay for M06 Transcription Factor (Internal Marker) (AID 2282950); details: HepG2 Attagene CIS-FACTORIAL M06 internal marker reporter; actives raise or lower the signal
In short: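 HepG2 cells transiently transfected with cis-regulated multiple reporter transcription units were exposed to chemical for 24 h; reporter mRNA was quantified by RT-PCR, 6-FAM primer labelling, HpaI digestion and capillary electrophoresis, fitted bidirectionally against DMSO.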

[15] = molecular target: Hypoxia-inducible factor 1-alpha (Homo sapiens) (UniProt Q16665); test: ATG_HIF1a_CIS: Attagene CIS-FACTORIAL HepG2 Assay for human Hypoxia Inducible Factor 1 (HIF1A) (AID 2282951); details: HepG2 Attagene cis-factorial HIF1a reporter transcription; actives raise or lower the signal
In short: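 HepG2, transient cis-reporter library, 24 h dosing. RNA → RT (oligo dT) → PCR → 6-FAM primer extension → HpaI → CE. Bidirectional curve fit vs DMSO.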

[16] = molecular target: Hepatocyte nuclear factor 6 (Homo sapiens) (UniProt Q9UBC0); test: ATG_HNF6_CIS: Attagene CIS-FACTORIAL HepG2 Assay for human Hepatocyte Nuclear Factor 6 (HNF6) (AID 2282952); details: HepG2 Attagene cis-factorial HNF6 reporter transcription; actives raise or lower the signal
In short: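 Reporter mRNA induction or loss in HepG2 after 24 h exposure; transient cis-MRTU transfection; fragments quantified by capillary electrophoresis; bidirectional analysis, DMSO as negative control.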

[17] = molecular target: Heat shock factor protein 1 (Homo sapiens) (UniProt Q00613); test: ATG_HSE_CIS: Attagene CIS-FACTORIAL HepG2 Assay for human Heat Shock Transcription Factor 1 (HSE) (AID 2282953); details: HepG2 HSE cis-reporter, Attagene RNA transcription; actives raise or lower the signal
In short: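 HepG2 cells transiently transfected with multiple reporter transcription units under cis-regulatory promoter control, measuring endogenous transcription factor activity. After 24 h chemical exposure, reporter mRNA quantified by RT-PCR, fluorescent labelling, HpaI digestion and capillary electrophoresis; bidirectional fit versus DMSO.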

[18] = ATG_MRE_CIS: Attagene CIS-FACTORIAL HepG2 Assay for human Metal Responsive Element (MRE) (AID 2282954); details: HepG2 MRE cis-reporter transcription, Attagene multiplex; actives raise or lower the signal
In short: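 After a 24 h chemical exposure, transiently transfected HepG2 cells yield RNA whose reporter sequences are amplified, FAM-labelled and sized by capillary electrophoresis. Curves are fitted bidirectionally relative to DMSO.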

[19] = molecular target: Hepatocyte nuclear factor 3-beta (Homo sapiens) (UniProt Q9Y261); test: ATG_FoxA2_CIS: Attagene CIS-FACTORIAL HepG2 Assay for human Forkhead box A2 (FOXA2) (AID 2282942); details: HepG2 cis-reporter transcription factor activity, 24 h; actives raise or lower the signal
In short: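 Cells: HepG2, transient multiplex reporter transfection. Exposure 24 h. Detection: reporter-specific RT-PCR, fluorescent labelling, restriction digest, capillary electrophoresis. Analysis: bidirectional curve fit, DMSO as negative control.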

[20] = ATG_PBREM_CIS: Attagene CIS-FACTORIAL HepG2 Assay for human Phenobarbital-responsive Enhancer Module (PBREM) (AID 2282955); details: HepG2 PBREM cis-reporter, Attagene multiplexed transcription; actives raise or lower the signal
In short: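 HepG2, transient MRTU transfection, 24 h dosing; RNA → oligo(dT) RT → PCR → 6-FAM extension → HpaI → CE. Bidirectional fit vs DMSO.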

Measured: AC50

Bile acid receptor (Homo sapiens), sequence (Q96RI1 whole entry, looked up, the tested form may be a part): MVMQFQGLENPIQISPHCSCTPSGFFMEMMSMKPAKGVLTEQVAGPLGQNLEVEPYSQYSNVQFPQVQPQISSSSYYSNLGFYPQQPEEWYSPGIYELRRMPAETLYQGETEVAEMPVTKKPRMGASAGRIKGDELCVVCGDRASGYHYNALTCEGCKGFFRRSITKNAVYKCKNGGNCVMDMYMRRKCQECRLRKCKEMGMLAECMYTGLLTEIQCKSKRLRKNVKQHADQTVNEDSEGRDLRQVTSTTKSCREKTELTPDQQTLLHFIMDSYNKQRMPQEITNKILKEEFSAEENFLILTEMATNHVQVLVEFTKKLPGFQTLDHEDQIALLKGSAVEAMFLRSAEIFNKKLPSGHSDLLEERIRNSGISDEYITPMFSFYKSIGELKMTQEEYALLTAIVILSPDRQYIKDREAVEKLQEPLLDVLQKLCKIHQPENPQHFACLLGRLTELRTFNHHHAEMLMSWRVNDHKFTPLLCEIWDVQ
Hypoxia-inducible factor 1-alpha (Homo sapiens), sequence (Q16665 whole entry, looked up): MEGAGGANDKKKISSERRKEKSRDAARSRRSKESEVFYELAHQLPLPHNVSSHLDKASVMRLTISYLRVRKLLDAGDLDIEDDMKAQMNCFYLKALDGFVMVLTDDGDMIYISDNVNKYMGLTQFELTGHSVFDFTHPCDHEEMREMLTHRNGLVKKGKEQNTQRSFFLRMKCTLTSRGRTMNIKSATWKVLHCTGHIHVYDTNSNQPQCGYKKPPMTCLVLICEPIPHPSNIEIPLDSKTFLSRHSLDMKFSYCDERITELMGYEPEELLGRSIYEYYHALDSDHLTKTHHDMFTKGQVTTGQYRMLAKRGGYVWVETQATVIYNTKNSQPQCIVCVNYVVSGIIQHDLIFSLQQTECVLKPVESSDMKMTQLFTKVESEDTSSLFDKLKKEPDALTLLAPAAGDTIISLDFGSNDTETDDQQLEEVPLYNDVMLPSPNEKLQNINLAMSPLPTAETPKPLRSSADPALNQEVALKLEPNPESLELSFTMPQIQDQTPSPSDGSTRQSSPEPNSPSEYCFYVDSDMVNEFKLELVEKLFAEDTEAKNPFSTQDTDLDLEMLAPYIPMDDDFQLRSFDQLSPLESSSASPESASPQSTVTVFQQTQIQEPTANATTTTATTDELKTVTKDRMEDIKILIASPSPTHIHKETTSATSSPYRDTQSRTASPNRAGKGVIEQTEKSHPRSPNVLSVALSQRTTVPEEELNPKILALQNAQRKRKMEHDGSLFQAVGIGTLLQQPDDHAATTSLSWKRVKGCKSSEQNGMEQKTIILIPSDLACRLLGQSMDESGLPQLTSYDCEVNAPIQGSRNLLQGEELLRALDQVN
Heat shock factor protein 1 (Homo sapiens), sequence (Q00613 whole entry, looked up): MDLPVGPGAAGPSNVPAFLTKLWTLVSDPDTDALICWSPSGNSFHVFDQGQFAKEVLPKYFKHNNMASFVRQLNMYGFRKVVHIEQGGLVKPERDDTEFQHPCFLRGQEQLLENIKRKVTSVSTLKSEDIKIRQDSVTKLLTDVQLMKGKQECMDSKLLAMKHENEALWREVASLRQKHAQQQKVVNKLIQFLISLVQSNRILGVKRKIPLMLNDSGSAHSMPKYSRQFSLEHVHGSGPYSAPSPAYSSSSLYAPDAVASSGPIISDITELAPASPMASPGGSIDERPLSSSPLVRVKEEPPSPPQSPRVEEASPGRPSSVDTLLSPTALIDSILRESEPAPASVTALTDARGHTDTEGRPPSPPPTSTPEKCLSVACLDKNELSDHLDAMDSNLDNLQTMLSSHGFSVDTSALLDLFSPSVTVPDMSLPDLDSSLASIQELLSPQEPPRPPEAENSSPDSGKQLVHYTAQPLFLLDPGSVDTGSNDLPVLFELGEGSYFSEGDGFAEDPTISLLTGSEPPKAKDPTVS
Hepatocyte nuclear factor 6 (Homo sapiens), sequence (Q9UBC0 whole entry, looked up, the tested form may be a part): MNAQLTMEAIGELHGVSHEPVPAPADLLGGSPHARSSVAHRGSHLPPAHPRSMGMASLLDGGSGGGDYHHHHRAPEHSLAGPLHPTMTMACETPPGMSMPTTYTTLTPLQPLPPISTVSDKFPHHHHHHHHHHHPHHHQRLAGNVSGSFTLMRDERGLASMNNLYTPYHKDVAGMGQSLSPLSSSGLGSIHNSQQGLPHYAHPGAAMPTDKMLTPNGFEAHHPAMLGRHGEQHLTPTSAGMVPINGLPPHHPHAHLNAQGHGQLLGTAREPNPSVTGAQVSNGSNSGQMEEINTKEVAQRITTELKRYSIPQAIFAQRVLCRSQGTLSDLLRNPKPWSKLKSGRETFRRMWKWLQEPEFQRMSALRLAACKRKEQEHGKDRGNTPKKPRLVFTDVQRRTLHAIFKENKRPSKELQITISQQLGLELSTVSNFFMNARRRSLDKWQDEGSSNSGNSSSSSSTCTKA
Hepatocyte nuclear factor 3-beta (Homo sapiens), sequence (Q9Y261 whole entry, looked up): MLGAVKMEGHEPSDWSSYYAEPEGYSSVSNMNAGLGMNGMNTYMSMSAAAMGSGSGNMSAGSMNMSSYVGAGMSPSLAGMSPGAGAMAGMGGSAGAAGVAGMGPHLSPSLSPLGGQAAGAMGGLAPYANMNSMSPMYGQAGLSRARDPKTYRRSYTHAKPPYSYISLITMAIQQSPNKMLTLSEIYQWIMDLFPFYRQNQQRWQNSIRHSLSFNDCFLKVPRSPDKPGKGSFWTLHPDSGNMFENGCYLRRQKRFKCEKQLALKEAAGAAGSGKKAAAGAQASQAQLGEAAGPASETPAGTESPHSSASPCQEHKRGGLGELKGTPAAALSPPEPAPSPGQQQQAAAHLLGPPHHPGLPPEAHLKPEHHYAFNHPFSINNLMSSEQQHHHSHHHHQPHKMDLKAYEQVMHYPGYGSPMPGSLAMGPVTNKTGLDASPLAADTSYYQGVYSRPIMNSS

Cn1c(=O)cc(Oc2ccc(F)cc2F)c2cnc(NCC(C)(C)O)nc21
not listed: [18] | [19] | [20]
inactive: all other assays above

CCCCCCCCCCCCc1ccccc1
not listed: [5] | [11] | [15] | [18] | [19] | [20]
inactive: all other assays above

O=C(O)c1cc(N=Nc2ccc(S(=O)(=O)Nc3ccccn3)cc2)ccc1O
not listed: [5] | [7] | [10] | [15] | [19] | [20]
inactive: all other assays above

COCCOc1cc2cc(C(=O)NC3CCN(C(C)C)CC3)n(CC(=O)Nc3ccc(Cl)cn3)c2cn1
active: [1] 100 µM | [3] 123 µM | [12] 139 µM | [16] 28.6 µM | [18] 135 µM
not listed: [5] | [15] | [20]
inactive: all other assays above

CC(C)=CCCC(C)CCO (stereo not given)
active: [5] 65.7 µM | [15] 178 µM
not listed: [4] | [7] | [10] | [11] | [20]
inactive: all other assays above

Cc1c(-c2cccnc2)c2ccccc2n1CCCCC(=O)O
not listed: [5] | [11] | [15] | [18] | [20]
inactive: all other assays above

CCCN(C1CCN(C(=O)C2CCNCC2)CC1)[C@@H]1CCc2ccc(OC)cc2C1
active: [1] 45.1 µM | [3] 100 µM | [8] 152 µM | [9] 153 µM | [12] 90.6 µM
not listed: [5] | [7] | [10] | [18] | [20]
inactive: all other assays above

C1=CCCC=CCCC=CCC1
active: [1] 76.6 µM
not listed: [5] | [7] | [20]
inactive: all other assays above

CCCCCCCCCCCCCCCO
active: [7] 175 µM | [10] 41.3 µM
not listed: [5] | [11] | [15] | [18] | [19] | [20]
inactive: all other assays above

COC(=O)CC(=O)OC
not listed: [7] | [10]
inactive: all other assays above

O=c1n(CC2CO2)c(=O)n(CC2CO2)c(=O)n1CC1CO1 (stereo not given)
active: [3] 100 µM | [6] 100 µM | [7] 31.7 µM | [11] 32.7 µM
not listed: [10] | [15] | [18]
inactive: all other assays above

O=C(O)c1cccc(N(Cc2cccnc2)c2ccc(OC(F)F)c(OC(F)F)c2)c1
not listed: [5] | [7] | [10] | [11] | [15] | [18] | [19]
inactive: all other assays above

O=C(O)c1cccc(Oc2ccccc2)c1
not listed: [4] | [10] | [18] | [19]
inactive: all other assays above

CCOCCO
not listed: [5] | [15]
inactive: all other assays above

Cc1[nH]cnc1C[C@H]1CCc2c(C)c3ccccc3n2C1=O
active: [3] 29.7 µM | [12] 21.9 µM | [17] 46.5 µM
not listed: [5] | [15] | [18] | [20]
inactive: all other assays above

CNS(=O)(=O)c1cc(C(=O)N2CCC(CCN3C4CCC3CC(n3c(C)nc5ccccc53)C4)(c3cccc(F)c3)CC2)c(Cl)cc1F (stereo not given)
active: [10] 3.85 µM | [12] 8.05 µM
not listed: [5] | [7] | [11] | [18] | [19] | [20]
inactive: all other assays above
